Experimental data from PubChem BioAssay (EPA / NIEHS).
Results filed as inconclusive are left out. Active and inactive are the calls of the source. How the source made its calls, unless noted: active means hit-call score of the fitted dose curve at least 0.9, where 1 is the maximum; inactive means score below 0.9.

Key:
[1] = TAMU_PeakParms_SingleDonor1434_Chronotropy: Texas A&M University (TAMU) 1.5-hr Human Induced Pluripotent Stem Cell (iPSC)-derived Cardiomyocytes Calcium (Ca+2) Flux Assay for Cardiotoxicity: Chronotropy (changes in peak frequency) (AID 2284217); details: actives raise or lower the signal
In short: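 Using fluorescent Ca2+ flux, average beats per second are measured in human iPSC-derived cardiomyocytes treated 90 min (0.5% DMSO vehicle, 0.2–100 uM). Non-beating data points are removed; activity is modeled in both directions relative to DMSO controls.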

[2] = TAMU_HCS_1.5hr_SingleDonor1434_Cytotoxicity: Cytotoxicity Assessment using High-content Screening (HCS) Fluorescent Imaging for the Texas A&M University (TAMU) 1.5-hr Human Induced Pluripotent Stem Cell (iPSC)-derived Cardiotoxicity Assay (AID 2284234; active means hit-call score of the fitted dose curve at least 0.9, where 1 is the maximum)
In short: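 Nuclear counts from Hoechst 33342 imaging define cytotoxicity here, with EC10 (10% cell-count loss relative to DMSO) as point of departure. iPSC cardiomyocytes received 0.2-100 uM test chemical in 0.5% DMSO for 1.5 h at 37 C.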

[3] = TAMU_PeakParms_SingleDonor1434_QT: Texas A&M University (TAMU) 1.5-hr Human Induced Pluripotent Stem Cell (iPSC)-derived Cardiomyocytes Calcium (Ca+2) Flux Assay for Cardiotoxicity: QT (decay-rise ratio) (AID 2284235; active means hit-call score of the fitted dose curve at least 0.9, where 1 is the maximum)
In short: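 Decay/rise ratio of calcium-flux fluorescence scored after 90 min exposure (37C) of donor 1434 iPSC cardiomyocytes to 0.2–100 uM (0.5% DMSO). Beat-cessation and severe-notch points removed; POD is EC05, a 5% rise over DMSO.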

[4] = CCTE_Mundy_HCI_Cortical_Synap_Neur_Matur_SynapseCount: CCTE's Synaptogenesis and Neurite Maturation Assay in rat cortical cells for Synapse Count, Mundy Lab (AID 2284218)
In short: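 Cells were plated, allowed 2 hr to attach, treated with AraC at DIV 5, then exposed to chemicals from DIV 7 until DIV 12. After fixation and MAP2/synaptophysin immunolabelling, synapses per neuron were quantified by automated imaging against DMSO.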

[5] = CCTE_Mundy_HCI_hN2_NOG_NeuriteCount: CCTE's Neurite Outgrowth Assay in human hN2 cells for Neurite Count, Mundy Lab (AID 2284219; active means hit-call score of the fitted dose curve at least 0.9, where 1 is the maximum)
In short: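 In this morphology assay, hNP1-derived neurons received test chemical 2 h post-plating and were fixed two days later in warm paraformaldehyde/sucrose containing Hoechst 33342. Neurites, labelled by rabbit anti-βIII-tubulin (1:800) and Alexa Fluor-488 (1:500), were counted automatically.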

[6] = CCTE_Mundy_HCI_hN2_NOG_NeuriteLength: CCTE's Neurite Outgrowth Assay in human hN2 cells for Neurite Length, Mundy Lab (AID 2284220; active means hit-call score of the fitted dose curve at least 0.9, where 1 is the maximum)
In short: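 Read-out is neurite length from high-content imaging of βIII-tubulin/Alexa Fluor-488-labelled neurons, referenced to DMSO controls.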

[7] = CCTE_Mundy_HCI_hN2_NOG_NeuronCount: CCTE's Neurite Outgrowth Assay in human hN2 cells for Neuron Count, Mundy Lab (AID 2284221; active means hit-call score of the fitted dose curve at least 0.9, where 1 is the maximum)
In short: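 Read-out is the number of betaIII-tubulin-positive neurons imaged by automated high-content analysis, with DMSO as negative control.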

[8] = CCTE_Mundy_HCI_Cortical_Synap_Neur_Matur_CellBodySpotCount: CCTE's Synaptogenesis and Neurite Maturation Assay in rat cortical cells for Cell Body Spot Count, Mundy Lab (AID 2284223)
In short: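 Primary rat cortical cultures, AraC added at DIV 5; dosed DIV 7 through DIV 12 […]. Fixed, stained for MAP2 and synaptophysin with Hoechst; cell body-associated synaptophysin puncta per neuron counted by high-content imaging, loss vs DMSO.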

[9] = UKN4_HCS_LUHMES_cell_viability: Viability Assessment in the University of Konstanz (UKN) Leist Lab Neurite Outgrowth Assay in human LUHMES cells (UKN4) (AID 2284232)
In short: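 Cells switched to differentiation medium at day 0, replated on day 2 in medium lacking cAMP and GDNF, and compound-treated once attached. Live staining began 23.5 h later, imaging followed at 24 h.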

[10] = UKN2_HCS_IMR90_cell_viability: Viability Assessment in the University of Konstanz (UKN) Leist Lab Neural Crest Cell Migration Assay in human induced IMR90 Pluripotent Stem Cells (UKN2) (AID 2284233);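 further: cells exposed to compound for 24 h after a 24 h migration phase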
In short: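 Viability read as calcein-AM fluorescence by high-content imaging, Hoechst co-stain, 30 min. Human iPSC (IMR90) neural crest cells had migrated 24 h into stopper-defined gaps before 24 h chemical exposure. Fitted bidirectionally relative to DMSO.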

[11] = CCTE_Mundy_HCI_Cortical_Synap_Neur_Matur_NeuriteCount: CCTE's Synaptogenesis and Neurite Maturation Assay in rat cortical cells for Neurite Count, Mundy Lab (AID 2284222)
In short: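 In this multiplexed morphology readout, rat primary cortical neurons are fixed at DIV 12 following dosing at DIV 7 and stained for MAP2, synaptophysin and nuclei. High-content image analysis yields neurite count.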

[12] = CCTE_Mundy_HCI_hNP1_Pro_ResponderAvgInten: CCTE's Proliferation Assay in human neuroprogenitor cells, Mundy Lab (AID 2284224; active means hit-call score of the fitted dose curve at least 0.9, where 1 is the maximum;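 further: human neural progenitor cells hNP1 derived from WA09 embryonic stem cells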)
In short: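 Proliferation read as average intensity of BrdU-positive cells, imaged at 26.25 h post-dosing: chemical exposure started after 40–44 h culture, BrdU during final 4 h, paraformaldehyde fixation. Positive-direction fit relative to DMSO.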

[13] = CCTE_Mundy_HCI_Cortical_NOG_NeuronCount: CCTE's Neurite Outgrowth Assay in rat cortical cells for Neuron Count, Mundy Lab (AID 2284236; active means hit-call score of the fitted dose curve at least 0.9, where 1 is the maximum;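 further: neurons counted by imaging betaIII-tubulin and Hoechst stained cortical cells; cells exposed to compound for about 48 hours before fixation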)
In short: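 Read-out: neuron number by high-content imaging of betaIII-tubulin (Alexa Fluor-488) and Hoechst-labelled rat primary cortical cells.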

[14] = BSK_BT_PBMCCytotoxicity: PBMC Cytotoxicity Assessment in the BioMAP Diversity Plus: BT Assay (AID 2284225); details: primary human B cells with PBMC;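 further: PBMC viability measured by Alamar Blue dye reduction fluorescence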
In short: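 Viability by Alamar Blue reduction (6 h, ex/em 546/580 nm) after 90 h culture of SEB/TSST-1-activated PBMC (20 ng/mL each) given compound 1 h before activation. DMSO served as baseline for curve fitting.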

[15] = read-out: Secreted IgG (sIgG), gene 3500; assay: BSK_BT_sIgG: BioMAP Diversity Plus: BT Assay for Secreted IgG (sIgG) Biomarker Activity (AID 2284226); details: primary human B cells with PBMC
In short: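 Cells (B cells with peripheral blood mononuclear cells) are dosed, cultured 24 h, then supernatant IgG is measured by ELISA. DMSO serves as negative control; curves are fitted for signal increase.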

[16] = BSK_BT_Bcell_Proliferation: Viability Assessment in the BioMAP Diversity Plus: BT Assay for B cell Proliferation (AID 2284227); details: primary human B cells with PBMC
In short: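 Using a human primary B cell–PBMC co-culture, the assay measures total protein by sulforhodamine B absorbance as a gauge of proliferation after 72 h. Analysis followed the positive fitting direction with DMSO as baseline.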

[17] = read-out: Interleukin 6 (IL6), IL6 (gene 3569); assay: BSK_BT_xIL6: BioMAP Diversity Plus: BT Assay for Interleukin 6 (IL6) Biomarker Activity (AID 2284228); details: primary human B cells with PBMC
In short: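 Human B cell/PBMC co-culture; secreted IL-6 quantified by Luminex xMAP 24 h after chemical dosing, fitted relative to DMSO. Parallel PBMC viability by Alamar Blue after 1 h pretreatment, 20 ng/mL SEB and TSST-1, 90 h incubation.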

[18] = read-out: Interleukin 17A (IL17A), IL17A (gene 3605); assay: BSK_BT_xIL17A: BioMAP Diversity Plus: BT Assay for Interleukin 17A (IL17A) Biomarker Activity (AID 2284229); details: primary human B cells with PBMC
In short: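 Co-culture of human B cells and PBMC, dosed for 24 h in 96-well format. Secreted IL-17A measured with Luminex xMAP; gain-direction fitting against DMSO as baseline.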

[19] = read-out: Tumor necrosis factor (Homo sapiens) (UniProt P01375); assay: BSK_BT_xTNFa: BioMAP Diversity Plus: BT Assay for Tumor necrosis factor alpha (TNF-alpha) Biomarker Activity (AID 2284230); details: primary human B cells with PBMC
In short: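 Endpoint derived in the positive direction versus DMSO vehicle. Cells: B cells together with PBMC, exposed 24 h before TNF-alpha in the medium was read on the Luminex xMAP platform.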

[20] = read-out: Vascular cell adhesion molecule 1 (VCAM1), VCAM1 (gene 7412); assay: BSK_MyoF_VCAM1: BioMAP Diversity Plus: MyoF Assay for Vascular cell adhesion molecule 1 (VCAM1) Biomarker Activity (AID 2284231); details: primary human lung fibroblasts
In short: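 Primary human lung fibroblasts (BioMAP MyoF system) dosed with chemical, VCAM-1 measured by ELISA 24 hours later. Fitted in the positive direction against DMSO; parallel SRB staining assessed cytotoxicity.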

Measured: AC50

Chain of Tumor necrosis factor (Homo sapiens) (P01375 whole entry, looked up): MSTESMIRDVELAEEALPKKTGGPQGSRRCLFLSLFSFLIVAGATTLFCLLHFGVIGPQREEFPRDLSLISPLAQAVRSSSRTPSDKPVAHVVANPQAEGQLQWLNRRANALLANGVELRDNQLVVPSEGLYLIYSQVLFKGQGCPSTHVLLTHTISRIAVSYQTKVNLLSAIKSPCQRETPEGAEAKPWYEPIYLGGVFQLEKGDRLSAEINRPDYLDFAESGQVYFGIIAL

CC(=O)[C@H]1CC[C@H]2[C@@H]3CCC4=CC(=O)CC[C@]4(C)[C@H]3CC[C@]12C
inactive: [1] | [2] | [3]

S=C([S-])NCCNC(=S)[S-].[Mn+2]
active: [9] 3.31 µM | [10] 16.1 µM
inactive: [4] | [5] | [6] | [7] | [8]

CSC(=O)c1cccc2nnsc12
inactive: [4] | [11] | [8]

c1ccc2[nH]c(-c3cscn3)nc2c1
inactive: [2] | [3]
active: [1] 9.92 µM

CC1(C)C(C=C(Cl)Cl)C1C(=O)OCc1cccc(Oc2ccccc2)c1 (centres undefined)
active: [4] 9.11 µM | [7] 20.2 µM | [13] 78.4 µM
inactive: [1] | [5] | [6] | [11] | [8] | [12] | [3]

COCCO
inactive: [1] | [14] | [15] | [16] | [17] | [18] | [19] | [20] | [2]

N#CSCSc1nc2ccccc2s1
active: [14] 3.65 µM | [15] 3.18 µM | [16] 5.47 µM | [17] 4.1 µM | [18] 4.06 µM | [19] 7.28 µM | [20] 4.37 µM

CCC(C)OC(=O)N1CCCCC1CCO (centres undefined)
inactive: [14] | [15] | [16] | [17] | [18] | [19] | [20]

S=C(S)NCCNC(=S)S.[Mn+2].[S-]C([S-])=NCCN=C([S-])[S-].[Zn+2]
inactive: [4] | [11] | [8]

C#CCOC(=O)[C@@H](C)Oc1ccc(Oc2ncc(Cl)cc2F)cc1
active: [12] 50 µM
inactive: [4] | [11] | [8] | [10] | [13]

O=C(O)c1ccccc1
inactive: [1] | [4] | [5] | [6] | [7] | [11] | [8] | [3] | [13]

CC(C)(c1ccc(O)cc1)c1ccc(O)cc1
active: [1] 50 µM | [4] 50 µM | [5] 77.3 µM | [6] 78.8 µM | [7] 50 µM
inactive: [8] | [12] | [2] | [3] | [13]

CCN(CC)C(=O)c1cccc(C)c1
inactive: [4] | [11] | [8] | [12] | [10] | [13]

CCCN(CCC)C(=O)SCC
inactive: [4] | [11] | [8] | [12] | [10]

Cc1nn(C)c(Oc2ccccc2)c1C=NOCc1ccc(C(=O)OC(C)(C)C)cc1
active: [4] 0.0023 µM | [11] 0.00454 µM | [8] 0.00403 µM | [12] 7.65 µM | [10] 14 µM | [13] 0.327 µM
